About 13,000 (27%) of roughly 48,000 compounds showed an effect of 50% or more. The list shows a part of the results.
The compounds below were run on Wolbachia pipientis (assay: Anti-Wolbachia Cell-Based Screen). Settings: 5 µM.
Type: functional
Design: scale not given: in the data most compounds retested in dose-response had high values

| Compound | Percent Effect [%] |
| --- | --- |
| COCCCN(CCOC)C(=O)Nc1ccc(Br)cc1 | 130.2 |
| COCC(=O)N1CCC2(CCC2NC(=O)c2ccn(C)c2)CC1 (stereo not drawn) | -13.3 |
| O=C(O)C(F)(F)F.c1csc(CNCC2COCc3c(-c4ccoc4)nnn3C2)n1 (stereo not drawn) | 7.766 |
| O=C(c1ccc(=O)[nH]n1)N1CCNCC1c1ccccc1 (stereo not drawn) | 145.5 |
| COc1ccc(OC)c2c(C)cc(N(CCO)CCO)nc12 | -7.73 |
| CCC(NC(=O)Nc1cc(F)c(OC)c(F)c1)c1noc(C)n1 (stereo not drawn) | -7.836 |
| Cl.Clc1ccc(-c2ccc(C3CNCCO3)nc2)cc1 (stereo not drawn) | 122.6 |
| O=C(C1CCOCC1)N1CCN(CC2CC2)c2ncccc2C1 | -9.379 |
| Cn1ncnc1NCc1ccc(Cl)cc1 | 106 |
| CCNC(c1ccc(CC)cc1)c1cccnc1 (stereo not drawn) | 93.88 |
| c1coc(-c2nnc(CN3CCCC3Cn3cncn3)o2)c1 (stereo not drawn) | 82.67 |
| CC/C=C(/C)C(=O)N1CSCC1C(=O)NC1=NCCS1 (stereo not drawn) | -1.356 |
| Cc1ccc(CNC2CCc3[nH]c(=O)ccc3C2)cc1C.O=C(O)C(F)(F)F (stereo not drawn) | 104.8 |
| Cc1[nH]c2ccccc2c1-c1ccnc(N[C@@H](C)CO)n1 | 114.9 |
| Cc1ncsc1CCCNC(=O)C1CC2(CCNCC2)CN1C (stereo not drawn) | 23.09 |
| CCc1ncc(C(=O)NCCNc2ncnc3sccc23)s1 | -14.73 |
| COc1ccc(CCN2CCCC(n3cncn3)C2)cc1 (stereo not drawn) | -2.484 |
| CN1CCCCC[C@@H]2[C@@H]1[C@H](c1ccccc1)CN2C(=O)c1ccccn1 | 114.6 |
| CCc1cnc(CN2CCCC(c3cc(C)[nH]n3)C2)o1 (stereo not drawn) | -1.395 |
| COc1cccc(CNc2cnn(CC(F)F)c2)c1 | 110.9 |
| CC(C)(C)CCN1CCCC(Cn2cc(CCO)nn2)C1 (stereo not drawn) | -5.43 |
| O=C(Nc1ccc2c(c1)OCCO2)N1CCCN(Cc2cccs2)CC1 | -12.77 |
| COc1ccnc(N2CCN(C(=O)c3cscn3)CC2)n1 | 2.321 |
| CC(=O)Nc1nc(CN2CCn3c(nnc3C3CC3)C2)cs1 | -1.677 |

| Compound | Percent Effect [%] |
| --- | --- |
| CC(C)CCN1CCC2(CC1)CN(C(=O)c1cnccn1)CCO2.O=C(O)C(F)(F)F | -8.642 |
| Cc1nccn1-c1ccc(CNC(=O)c2ccc[nH]2)cn1 | 15.47 |
| Cc1ccnc(NCCNC(=O)c2ccccc2NCC(=O)O)c1 | -16.08 |
| CCCNC(=O)C(C)n1cc(Br)cn1 (stereo not drawn) | -2.063 |
| CN(C)c1ccccc1CN1CCCCC1CNS(C)(=O)=O (stereo not drawn) | -10.3 |
| FC(F)Oc1ccc(NCc2nc(C3CC3)no2)c(OC(F)F)c1 | 6.863 |
| CN(Cc1ccoc1)C(=O)C1(Oc2ccc(Cl)cc2)CCNCC1 | 7.031 |
| Cc1nc2c(C(=O)O)cccc2n1-c1ccc(C(=O)N2CCCC2)o1 | -15.07 |
| Cc1nc(CN2CCCN(CC(=O)N(C)C(C)(C)C#N)CC2)no1 | 10.3 |
| Cc1ccccc1C(=O)NC[C@@H]1CCN(C(=O)c2cscn2)C[C@H]1O | 3.097 |
| CCn1cnnc1CNC(=O)N1CCOC(c2ccccc2Cl)C1 (stereo not drawn) | -10.89 |
| Cc1csc(CNC(=O)Nc2ccc3c(c2)OCO3)n1 | 95.91 |
| O=C(NC1CCS(=O)(=O)C1)c1cn(C2CC2)c(=O)c2ccccc12 (stereo not drawn) | 92.4 |
| Cc1cncc(C2CCCN(CC3CCC3)C2)n1 (stereo not drawn) | 105.7 |
| CC(C)N1CCC(Nc2ccn(C)n2)C1=O (stereo not drawn) | -18.51 |
| CC(C(=O)NCC1(c2cccc(Br)c2)CCC1)S(C)(=O)=O (stereo not drawn) | -10.98 |
| CC(C)c1cc(CN2CCC(CC(=O)O)CC2)no1 | 25.42 |
| Cc1nc[nH]c1CN(Cc1ccccc1)C1CC(C)(C)NC(C)(C)C1.O=C(O)CC(O)(CC(=O)O)C(=O)O | 106.8 |
| O=C(NCc1ccc(CN2CCCCC2)cc1)Nc1cccnc1 | -23.63 |
| CCNC(=O)COc1cc(CC)c2c(C)nn(-c3ccc(C)cc3)c2n1 | 126.5 |
| COCCC(=O)N1CC2(CCN(c3ccccc3)C2)C1 | -36.12 |
| CN1CCOC(C(=O)N2CCC3(CCCCC3)C2)C1 (stereo not drawn) | 13.97 |
| O=C(c1ccoc1)N1C[C@H]2CC[C@@]3(N=C(c4ccccc4)NC3=O)[C@H]2C1 | -13.12 |
| NC(=O)c1cc(-n2cc(-c3cccc(C(=O)O)c3)cn2)cs1 | -1.419 |

Reference: ChEMBL document CHEMBL3988442, “University of Dundee, Small-Polar-MMV Screening Library” (2021)
